Hits are enriched below; roughly 2.4% of the tested compounds scored in any of these assays.
AmpC nodet inh = inhibitors of E. coli AmpC beta-lactamase without detergent. P00811. AmpC nitrocefin hydrolysis, absorbance 480 nm, no detergent. Potency, µM (top dose mostly 28.7 µM). 71,000 tested, 1.8% active
Target sequence (P00811 whole entry, looked up): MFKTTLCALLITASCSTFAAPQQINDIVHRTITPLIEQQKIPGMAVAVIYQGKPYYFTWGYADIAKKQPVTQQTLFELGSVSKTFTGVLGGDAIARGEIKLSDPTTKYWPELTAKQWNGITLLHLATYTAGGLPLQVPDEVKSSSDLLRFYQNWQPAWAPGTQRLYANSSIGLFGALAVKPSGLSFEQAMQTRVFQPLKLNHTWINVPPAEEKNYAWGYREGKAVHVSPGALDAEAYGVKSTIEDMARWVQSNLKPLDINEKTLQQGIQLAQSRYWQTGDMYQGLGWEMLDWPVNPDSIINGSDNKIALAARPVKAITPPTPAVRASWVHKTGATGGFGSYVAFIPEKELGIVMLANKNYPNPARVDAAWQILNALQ
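Enzyme, pH 7.0 phosphate. Compound titrations were pre-incubated with AmpC for 15 min at room temperature before nitrocefin (stock 800 uM) addition; product formation was recorded at 480 nm every 20 s for 4 min.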
SmPrx2 inh = inhibitors of Schistosoma mansoni peroxiredoxin 2. S. mansoni Prx2 activity coupled to TGR/GSH (TGR is thioredoxin glutathione reductase), NADPH fluorescence loss, qHTS. Potency, µM. 65,000 tested, 0.07% active. AID 448
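Coupled assay in which S. mansoni TGR passes NADPH reducing equivalents via glutathione to Prx2, which reduces H2O2. Compounds were preincubated 15 min at room temperature with 25 nM TGR/50 nM Prx2 mix. Kinetic NADPH fluorescence loss (ex 365/em 450 nm) was monitored.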
AmpC inh det = inhibitors of E. coli AmpC beta-lactamase with detergent; 71,000 tested, 0.09% active; Potency, µM (top dose mostly 28.7 µM); purified AmpC, nitrocefin hydrolysis with detergent; P00811; active = well fitted curve in the direction sought with a large enough effect; inconclusive = small, poorly fitted or top-dose-only effect
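E. coli AmpC (5.3 nM) in 20 mM phosphate pH 7.0 with 0.01% Triton X-100, preincubated 15 min RT with compound; nitrocefin (2 uL of 800 uM stock) hydrolysis followed by 480 nm absorbance every 20 s over 4 min.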
Anthrax LT inh = inhibitors of anthrax lethal toxin internalization | Cells, anthrax lethal toxin internalization, FRET ratio (460/530) | Potency, µM (series often up to 40 µM), most hits filed as inhibitors | 70,000 tested, 0.67% active | AID 912; also: nearly all actives have a fitted effect of over 50% in size
Hits are given with their value; - = inactive; ? = inconclusive; . = not tested or not shown; ! = repeats disagree; [ ] = another dose, or the depositor's remark. Unless noted, calls follow the shape of the full dose curve.

SMILES	AmpC nodet inh	SmPrx2 inh	AmpC inh det	Anthrax LT inh
CN1CCN(S(=O)(=O)c2ccc(NC(=O)Nc3cccc(Cl)c3)cc2)CC1	-	-	-	13µM
CCOC(=O)CNS(=O)(=O)c1ccc(C(=O)O)cc1	-	-	-	?
O=S(=O)(c1ccc(F)cc1)N1CCC(N2CCCC2)CC1	4µM[single pt active]	-	-	?
COc1ccc(S(=O)(=O)n2nc(-c3cc(OC)c(OC)c(OC)c3)cc2N)cc1OC	-	-	-	-
CCOC(=O)CSc1nnc(Cn2c(=O)sc3ccccc32)n1C	-	-	-	-
CC(C)NC(=O)N1CCCC2(CCN(C(=O)c3ccco3)CC2)C1	-	-	-	?
CCN1CCN(CC(O)COc2ccc(C(C)=O)cc2)CC1 (stereo not drawn)	4µM[single pt active]	-	-	-
CCCCNC(=O)c1ccc2nc(-c3ccco3)c(-c3ccco3)nc2c1	3.98µM[single pt active]	-	-	-
CCOC(=O)C1CCCN(c2c(NCCCN3CCCC(C)C3)c(=O)c2=O)C1 (stereo not drawn)	3.98µM[single pt active]	-	-	-
Cc1ccc2nc(NC(=O)C3CCCN(S(=O)(=O)c4cnc[nH]4)C3)sc2c1 (stereo not drawn)	-	-	-	?
Cc1ccc(-n2c(=O)c3sccc3n(CC(=O)NCc3ccco3)c2=O)cc1	-	-	-	-
COc1ccc(NC(=O)N2CCCC3(CCN(C(=O)c4ccncc4)CC3)C2)cc1	-	-	-	-
CCCC(=O)c1ccc(N2CCN(C(=O)c3ccccc3Br)CC2)c(F)c1	-	-	-	13µM
Cc1ccc2nsnc2c1S(=O)(=O)NCc1cccnc1	-	-	-	-
CC(C)Cc1cc(C(=O)NCCN2CCOCC2)no1	4µM[single pt active]	-	-	-
Cc1nn(C)c(C)c1S(=O)(=O)N1CCCC(C(=O)NC2CCCCCC2)C1 (stereo not drawn)	3.98µM[single pt active]	-	-	-
CC(C)(C)NC(=O)c1ccc(NC(=O)C2COc3ccccc3O2)cc1 (stereo not drawn)	-	-	-	-
C/C(=C\C(=O)c1ccncc1)Nc1ccccc1O	-	.	-	2.5µM
CCn1c(SCc2ccc(OC)cc2)nnc1-c1ccncc1	-	-	-	13µM
CCn1c2ccccc2c2cc(NC(=O)c3ccco3)ccc21	-	.	-	13µM
COc1ccc(-n2cnc3c(sc4nccc(N(C)C)c43)c2=O)cc1	-	-	-	.
COc1ccccc1NC(=O)C1(C)Cc2ccccc2C(=O)O1 (stereo not drawn)	4µM[single pt active]	-	-	-
COC(=O)CCC(=O)Nc1ccccc1C(N)=O	-	-	-	-
O=C(CCSCCC(=O)NCc1cccs1)NCc1cccs1	-	-	-	-
CN(C)CCCN1C(=O)CSC1c1ccccc1 (stereo not drawn)	3.2µM[single pt active]	-	-	-
SMILES	AmpC nodet inh	SmPrx2 inh	AmpC inh det	Anthrax LT inh
COc1ccc(C2C3=C(CCCC3=O)Nc3nc(C(F)(F)F)nn32)cc1OC (stereo not drawn)	-	-	-	-
Cc1oc(C(C)(C)C)cc1C(=O)Nc1ccc2c(c1)OCCO2	-	-	-	?
Fc1ccc(C(OCCN2CCN(CCCc3ccccc3)CC2)c2ccc(F)cc2)cc1	-	-	-	?
COc1ccc(C2CC(=O)N3CN(c4ccccc4F)CSC3=C2C#N)cc1OC (stereo not drawn)	-	-	-	-
N#Cc1cccc(-c2nccc(NCc3cccnc3)n2)c1	5µM	-	10µM	-
O=C(Cn1c(=O)oc2cc(S(=O)(=O)N3CCCCCC3)ccc21)NC1CCCCC1	4µM[single pt active]	-	-	-
O=C(COc1ccc(Cl)cc1)Nc1nc(-c2cccs2)cs1	?	-	-	10µM
CC1CCCCN1CCNC(=O)c1cc2c(-c3ccccc3F)nn(C)c2s1 (stereo not drawn)	4µM[single pt active]	-	-	7.9µM
CC1CN(C(=O)Nc2ccc3snnc3c2)c2ccccc21 (stereo not drawn)	2µM	-	-	?
Cc1ccccc1-c1nc(CS(=O)CC(=O)NCCN2CCOCC2)c(C)o1 (stereo not drawn)	4µM[single pt active]	-	-	-
Cc1ccc(-c2nc(CS(=O)CC(=O)NCCN3CCOCC3)c(C)o2)cc1 (stereo not drawn)	4µM[single pt active]	-	-	-
Cc1ccc(S(=O)(=O)Cc2ccc(C(=O)N3CCCC3)o2)cc1	4µM[single pt active]	-	-	-
CCOc1ccc(-c2cc(CCCC(=O)NCc3ccco3)no2)cc1	-	-	-	-
CCOc1ccc(C2CC(c3cccc(C)c3)n3nc(N)nc3N2)cc1 (stereo not drawn)	-	-	-	-

Assay outcomes deposited in PubChem by National Center for Advancing Translational Sciences (NCATS).
